Reference: PubChem BioAssay (NCATS)
“And” between values parts separate entries of the source, which are not always exact repeats. Equal values may be shown once. Inconclusive results are not listed. A call without a number means that no potency is given here. The source made the active and inactive calls. Unless noted, how the calls were made is not given here.

System: not listed separately
Assay: qHTS assay for cell viability of the p53RE-bla HCT-116 cell line (AID 743292; active means well fitted cell-killing curve with a large enough effect; further: nearly all actives have a fitted effect of over 55% in size; further: potency means the concentration at half of the fitted maximal effect)
Conditions: p53RE-bla HCT-116 viability, ATP luminescence, 16 h; series mostly up to 95 µM
Summary of the method: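 Viability of compound-treated p53RE-bla HCT-116 cells is taken from ATP-dependent luciferase luminescence. Treatment lasts 16 h at 37 C after a 5 h settling period; detection follows 30 min at room temperature.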

| SMILES | Potency |
| --- | --- |
| CC(C)CCCCCCCCCCCCCCC(=O)O | inactive |
| CCCCCCCCCCCCc1ccccc1 | inactive |
| C=CCOc1nc(OCC=C)nc(OCC=C)n1 | inactive |
| CCCCCCCCCCCC(=O)OC | 28.2 µM (active) |
| CCOC(=O)c1ccccc1C | inactive |
| CCCCCCCCCCCC[N+](C)(C)C | inactive |
| CCCC/C=C\CCCCCCCCCC=O | inactive |
| CCCCCCCCCCCCN | inactive |
| CCC(O)OCCCOC (stereo not given) | inactive |
| C=CCCCCCCCCCC | inactive |
| CCCCCCCCCCCCCCC | inactive |
| Oc1ccc(C(c2ccc(O)cc2)C(Cl)(Cl)Cl)cc1 | inactive |
| CC(C)(N=C=O)c1cccc(C(C)(C)N=C=O)c1 | inactive |
| CC(C)C(=O)OC(=O)C(C)C | inactive |
| CC1=CC(=O)CC(C)(C)C1 | inactive |
| CCCCCCCC/C=C\CCCCCCCCO | inactive |
| CCCCCCCC[Si](OCC)(OCC)OCC | inactive |
| CCCCCCCCCCCCCCCO | inactive |
| COc1cc(Cl)c(OC)cc1N | inactive |
| O=S(=O)(O)c1cc(S(=O)(=O)O)c2c(N=Nc3ccccc3)c(O)ccc2c1 | inactive |

| SMILES | Potency |
| --- | --- |
| Cc1ccc(C(C)(C)C)c(O)c1 | inactive |
| CC(COc1ccc(C(C)(C)C)cc1)OS(=O)OCCCl (stereo not given) | inactive |
| CCOC(=O)NCCOc1ccc(Oc2ccccc2)cc1 | inactive |
| O=C(O)CCCCCCC(=O)O | inactive |
| CC(C)CCCCOC(=O)c1ccccc1C(=O)OCCCCC(C)C | inactive |
| COC(OC)(C(=O)c1ccccc1)c1ccccc1 | inactive |
| CC(C)C[C@H](NC(=O)OCC1c2ccccc2-c2ccccc21)C(=O)O | inactive |
| COC(=O)CCSCCC(=O)OC | inactive |
| CC(C)(C)[C@H](O)[C@H](Cc1ccc(Cl)cc1)n1cncn1 | inactive |
| CCOC(=O)[C@H](C)Oc1ccc(Oc2nc3ccc(Cl)cc3o2)cc1 | inactive |
| COCCOCCOCCOC | inactive |
| CCCCCCC(O)CCCCCCCCCCC(=O)O (stereo not given) | inactive |
| CCOCCOCCOC(C)=O | inactive |
| CCOCCOCCOCC | inactive |
| CCOc1ccc(NC(=O)OC(C)C)cc1OCC | inactive |
| CCCCCCC(C)(C)S | inactive |
| CC(C)Nc1nc(N)nc(Cl)n1 | inactive |
| CCC(C)OC(=O)N1CCCCC1CCO (stereo not given) | inactive |
| CCCCCCCCCC(=O)OC | inactive |

Biological target: Nuclear receptor subfamily 1 group I member 2 (Rattus norvegicus) (UniProt Q9R1A7)
Assay: qHTS assay for small molecule activators of the rat pregnane X receptor (rPXR) signaling pathway (AID 651751)
Conditions: rPXR reporter cells, luciferase (One-Glo), 24 h

Chain of Nuclear receptor subfamily 1 group I member 2 (Rattus norvegicus) (Q9R1A7 whole entry, looked up): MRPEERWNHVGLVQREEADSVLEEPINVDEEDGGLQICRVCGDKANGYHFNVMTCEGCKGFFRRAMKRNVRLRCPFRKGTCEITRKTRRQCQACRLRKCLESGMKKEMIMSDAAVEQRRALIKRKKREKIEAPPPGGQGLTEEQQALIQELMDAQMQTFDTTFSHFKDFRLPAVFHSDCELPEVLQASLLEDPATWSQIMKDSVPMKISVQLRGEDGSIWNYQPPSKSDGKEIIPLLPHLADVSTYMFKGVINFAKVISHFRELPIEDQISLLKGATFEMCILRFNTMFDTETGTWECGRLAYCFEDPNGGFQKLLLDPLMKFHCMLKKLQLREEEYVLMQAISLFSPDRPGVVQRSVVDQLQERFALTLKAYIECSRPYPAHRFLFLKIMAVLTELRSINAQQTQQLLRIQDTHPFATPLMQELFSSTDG

| SMILES | max response |
| --- | --- |
| CC(C)CCCCCCCCCCCCCCC(=O)O | 1.88% (inactive) |
| CCCCCCCCCCCCc1ccccc1 | 0.082% (inactive) |
| C=CCOc1nc(OCC=C)nc(OCC=C)n1 | -0.162% (inactive) |
| CCOC(=O)c1ccccc1C | 1% (inactive) |
| CCCCCCCCCCCC[N+](C)(C)C | -11.2% (inactive) |
| CCCC/C=C\CCCCCCCCCC=O | 4.56% (inactive) |
| CCCCCCCCCCCCN | 0.146% (inactive) |
| CCC(O)OCCCOC (stereo not given) | 1.86% (inactive) |
| C=CCCCCCCCCCC | -5.04% (inactive) |
| CCCCCCCCCCCCCCC | -4.43% (inactive) |
| Oc1ccc(C(c2ccc(O)cc2)C(Cl)(Cl)Cl)cc1 | 2.83% (inactive) |
| CC(C)(N=C=O)c1cccc(C(C)(C)N=C=O)c1 | 4.49% (inactive) |
| CC(C)C(=O)OC(=O)C(C)C | -1.65% (inactive) |
| CC1=CC(=O)CC(C)(C)C1 | 1.52% (inactive) |
| CCCCCCCC/C=C\CCCCCCCCO | -0.215% (inactive) |
| CCCCCCCC[Si](OCC)(OCC)OCC | 6.41% (inactive) |
| CCCCCCCCCCCCCCCO | 3.48% (inactive) |
| COc1cc(Cl)c(OC)cc1N | 6.4% (inactive) |

| SMILES | max response |
| --- | --- |
| O=S(=O)(O)c1cc(S(=O)(=O)O)c2c(N=Nc3ccccc3)c(O)ccc2c1 | 3.04% (inactive) |
| Cc1ccc(C(C)(C)C)c(O)c1 | 1.73% (inactive) |
| CC(COc1ccc(C(C)(C)C)cc1)OS(=O)OCCCl (stereo not given) | -11.7% (inactive) |
| CCOC(=O)C(C)Oc1ccc(Oc2nc3ccc(Cl)cc3o2)cc1 (stereo not given) | -9.57% (inactive) |
| O=C(O)CCCCCCC(=O)O | -0.548% (inactive) |
| CC(C)CCCCOC(=O)c1ccccc1C(=O)OCCCCC(C)C | 13.4% (inactive) |
| COC(OC)(C(=O)c1ccccc1)c1ccccc1 | 3.76% (inactive) |
| COC(=O)CCSCCC(=O)OC | 0.101% (inactive) |
| CCOC(=O)[C@H](C)Oc1ccc(Oc2nc3ccc(Cl)cc3o2)cc1 | -0.698% (inactive) |
| COCCOCCOCCOC | -0.732% (inactive) |
| CCCCCCC(O)CCCCCCCCCCC(=O)O (stereo not given) | 0.495% (inactive) |
| CCOCCOCCOC(C)=O | 0.7% (inactive) |
| CCOCCOCCOCC | 1.72% (inactive) |
| CCOc1ccc(NC(=O)OC(C)C)cc1OCC | 10.3% (inactive) |
| CCCCCCC(C)(C)S | -1.98% (inactive) |
| CC(C)Nc1nc(N)nc(Cl)n1 | 4.66% (inactive) and -2.32% (inactive) |
| CCC(C)OC(=O)N1CCCCC1CCO (stereo not given) | -1.56% (inactive) |
| CCCCCCCCCC(=O)OC | -1.31% (inactive) |

System: not listed separately
Assay: qHTS assay for small molecule activators of the human pregnane X receptor (PXR) signaling pathway (AID 720659)
Conditions: DPX-2 HepG2 CYP3A4-luciferase, 24 h; series mostly up to 92.3 µM

| SMILES | outcome |
| --- | --- |
| CC(C)CCCCCCCCCCCCCCC(=O)O | inactive |
| CCCCCCCCCCCCc1ccccc1 | inactive |
| CCOC(=O)c1ccccc1C | inactive |
| CCCCCCCCCCCC[N+](C)(C)C | inactive |
| CCCC/C=C\CCCCCCCCCC=O | inactive |
| CCCCCCCCCCCCN | inactive |
| CCC(O)OCCCOC (stereo not given) | inactive |
| C=CCCCCCCCCCC | inactive |
| CCCCCCCCCCCCCCC | inactive |
| CC1=CC(=O)CC(C)(C)C1 | inactive |
| CCCCCCCC[Si](OCC)(OCC)OCC | inactive |
| CCCCCCCCCCCCCCCO | inactive |
| CCOC(=O)C(C)Oc1ccc(Oc2nc3ccc(Cl)cc3o2)cc1 (stereo not given) | inactive |
| O=C(O)CCCCCCC(=O)O | inactive |
| COC(OC)(C(=O)c1ccccc1)c1ccccc1 | inactive |
| COC(=O)CCSCCC(=O)OC | inactive |
| CCOC(=O)[C@H](C)Oc1ccc(Oc2nc3ccc(Cl)cc3o2)cc1 | inactive |
| COCCOCCOCCOC | inactive |
| CCCCCCC(O)CCCCCCCCCCC(=O)O (stereo not given) | inactive |
| CCOCCOCCOC(C)=O | inactive |
| CCOCCOCCOCC | inactive |
| CCCCCCC(C)(C)S | inactive |
| CC(C)Nc1nc(N)nc(Cl)n1 | inactive |
| CCC(C)OC(=O)N1CCCCC1CCO (stereo not given) | inactive |
| CCCCCCCCCC(=O)OC | inactive |
